Reference: PubChem BioAssay (NCATS)
Results filed as inconclusive are left out. The source made the active and inactive calls. Calls follow the shape of the dose curve; as a rule, active = well fitted inhibition curve with a large enough effect; inconclusive = small, poorly fitted or top-dose-only effect; inactive = flat fitted curve, though single readings scatter.

Columns and labels:
[1] = qHTS profiling for inhibitors of Plasmodium falciparum proliferation (AID 504749);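 also: 0% = DMSO vehicle and full inhibition = artemisinin control; nearly all actives have a fitted effect of over 60% in size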; details: P. falciparum in erythrocytes, SYBR Green DNA, 72 h, at 28.7 µM (top of the series)
In short: (§1)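 SYBR Green fluorescence (ex 485 nm, em 535 nm) reports parasite DNA after 72 h compound exposure of infected red cells at 0.3% parasitemia, 2.5% hematocrit; signal normalized to 0.29 uM artemisinin and vehicle wells.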

[2] = tested on: 3D7; experiment: as above; details: P. falciparum in erythrocytes, SYBR Green DNA, 72 h; series mostly up to 28.7 µM
In short: as §1

[3] = tested on: 7G8; experiment: as above; details: P. falciparum in erythrocytes, SYBR Green DNA, 72 h; series mostly up to 28.7 µM
In short: as §1

[4] = tested on: AA1029; experiment: as above; details: P. falciparum in erythrocytes, SYBR Green DNA, 72 h; series mostly up to 28.7 µM
In short: as §1

[5] = tested on: AS120; experiment: as above; details: P. falciparum in erythrocytes, SYBR Green DNA, 72 h; series mostly up to 28.7 µM
In short: as §1

[6] = tested on: ATS189; experiment: as above; details: P. falciparum in erythrocytes, SYBR Green DNA, 72 h; series mostly up to 28.7 µM
In short: as §1

[7] = tested on: ATS95; experiment: as above; details: P. falciparum in erythrocytes, SYBR Green DNA, 72 h; series mostly up to 28.7 µM
In short: as §1

[8] = tested on: C2A; experiment: as above; details: P. falciparum in erythrocytes, SYBR Green DNA, 72 h; series mostly up to 28.7 µM
In short: as §1

[9] = tested on: CP185; experiment: as above; details: P. falciparum in erythrocytes, SYBR Green DNA, 72 h; series mostly up to 28.7 µM
In short: as §1

[10] = tested on: CP191; experiment: as above; details: P. falciparum in erythrocytes, SYBR Green DNA, 72 h; series mostly up to 28.7 µM
In short: as §1

[11] = tested on: CP192; experiment: as above; details: P. falciparum in erythrocytes, SYBR Green DNA, 72 h; series mostly up to 28.7 µM
In short: as §1

[12] = tested on: CP194; experiment: as above; details: P. falciparum in erythrocytes, SYBR Green DNA, 72 h; series mostly up to 28.7 µM
In short: as §1

[13] = tested on: CP201; experiment: as above; details: P. falciparum in erythrocytes, SYBR Green DNA, 72 h; series mostly up to 28.7 µM
In short: as §1

[14] = tested on: CP203; experiment: as above; details: P. falciparum in erythrocytes, SYBR Green DNA, 72 h; series mostly up to 28.7 µM
In short: as §1

[15] = tested on: CP211; experiment: as above; details: P. falciparum in erythrocytes, SYBR Green DNA, 72 h; series mostly up to 28.7 µM
In short: as §1

[16] = tested on: CP215; experiment: as above; details: P. falciparum in erythrocytes, SYBR Green DNA, 72 h; series mostly up to 28.7 µM
In short: as §1

[17] = tested on: CP217; experiment: as above; details: P. falciparum in erythrocytes, SYBR Green DNA, 72 h; series mostly up to 28.7 µM
In short: as §1

[18] = tested on: CP237; experiment: as above; details: P. falciparum in erythrocytes, SYBR Green DNA, 72 h; series mostly up to 28.7 µM
In short: as §1

[19] = tested on: CP238; experiment: as above; details: P. falciparum in erythrocytes, SYBR Green DNA, 72 h; series mostly up to 28.7 µM
In short: as §1

[20] = tested on: CP247; experiment: as above; details: P. falciparum in erythrocytes, SYBR Green DNA, 72 h; series mostly up to 28.7 µM
In short: as §1

CC1=C(/C=C/C(C)=C/C=C/C(C)=C/C(=O)Oc2c(C)c(C)c3c(c2C)CC[C@@](C)(CCC[C@H](C)CCC[C@H](C)CCCC(C)C)O3)C(C)(C)CCC1
inactive: activity, negative = inhibition ([1]; parasite line A) 5.64% | activity, negative = inhibition ([1]; parasite line B) 7.26% | Potency [2] | Potency [3] | Potency [4] | Potency [5] | Potency [6] | Potency [7] | Potency [8] | Potency [9] | Potency [10] | Potency [11] | Potency [12] | Potency [13] | Potency [14] | Potency [15] | Potency [16] | Potency [17] | Potency [18] | Potency [19] | Potency [20]

CC(=O)Nc1ccc(OC(C)=O)cc1
inactive: activity, negative = inhibition ([1]; parasite line A) 10.5% | activity, negative = inhibition ([1]; parasite line B) 11.7% | Potency [2] | Potency [3] | Potency [4] | Potency [5] | Potency [6] | Potency [7] | Potency [8] | Potency [9] | Potency [10] | Potency [11] | Potency [12] | Potency [13] | Potency [14] | Potency [15] | Potency [16] | Potency [17] | Potency [18] | Potency [19] | Potency [20]

CCCCC
inactive: activity, negative = inhibition ([1]; parasite line A) 7.05% | activity, negative = inhibition ([1]; parasite line B) 20.9% | Potency [2] | Potency [3] | Potency [4] | Potency [5] | Potency [6] | Potency [7] | Potency [8] | Potency [9] | Potency [10] | Potency [11] | Potency [12] | Potency [13] | Potency [14] | Potency [15] | Potency [16] | Potency [17] | Potency [18] | Potency [19] | Potency [20]

Cc1ncc(C[n+]2csc(CCOP(=O)(O)OP(=O)(O)O)c2C)c(N)n1
inactive: activity, negative = inhibition ([1]; parasite line A) -0.174% | activity, negative = inhibition ([1]; parasite line B) 5.83% | Potency [2] | Potency [3] | Potency [4] | Potency [5] | Potency [6] | Potency [7] | Potency [8] | Potency [9] | Potency [10] | Potency [11] | Potency [12] | Potency [13] | Potency [14] | Potency [15] | Potency [16] | Potency [17] | Potency [18] | Potency [19] | Potency [20]

CO
inactive: activity, negative = inhibition ([1]; parasite line A) 8.74% | activity, negative = inhibition ([1]; parasite line B) -8% | Potency [2] | Potency [3] | Potency [4] | Potency [5] | Potency [6] | Potency [7] | Potency [8] | Potency [9] | Potency [10] | Potency [11] | Potency [12] | Potency [13] | Potency [14] | Potency [15] | Potency [16] | Potency [17] | Potency [18] | Potency [19] | Potency [20]

O=[n+]1ccn([O-])c2ccccc21
inactive: activity, negative = inhibition ([1]; parasite line A) 14.9% | activity, negative = inhibition ([1]; parasite line B) 3.55% | Potency [2] | Potency [3] | Potency [4] | Potency [5] | Potency [6] | Potency [7] | Potency [8] | Potency [9] | Potency [10] | Potency [11] | Potency [12] | Potency [13] | Potency [14] | Potency [15] | Potency [16] | Potency [17] | Potency [18] | Potency [19] | Potency [20]

CC1C(=O)CC2C3(C)CCC2(C(C)C(=O)O)C(=O)C13 (configuration not stated)
inactive: activity, negative = inhibition ([1]; parasite line A) 5.64% | activity, negative = inhibition ([1]; parasite line B) 13.7% | Potency [2] | Potency [3] | Potency [4] | Potency [5] | Potency [6] | Potency [7] | Potency [8] | Potency [9] | Potency [10] | Potency [11] | Potency [12] | Potency [13] | Potency [14] | Potency [15] | Potency [16] | Potency [17] | Potency [18] | Potency [19] | Potency [20]

O=C(NCCNCC(O)COc1ccc(O)cc1)N1CCOCC1 (configuration not stated)
inactive: activity, negative = inhibition ([1]; parasite line A) 8.13% | activity, negative = inhibition ([1]; parasite line B) 8.21% | Potency [2] | Potency [3] | Potency [4] | Potency [5] | Potency [6] | Potency [7] | Potency [8] | Potency [9] | Potency [10] | Potency [11] | Potency [12] | Potency [13] | Potency [14] | Potency [15] | Potency [16] | Potency [17] | Potency [18] | Potency [19] | Potency [20]

CCc1ncnc2cc(OC)c(OC)cc12
inactive: activity, negative = inhibition ([1]; parasite line A) -5.32% | activity, negative = inhibition ([1]; parasite line B) 10.1% | Potency [2] | Potency [3] | Potency [4] | Potency [5] | Potency [6] | Potency [7] | Potency [8] | Potency [9] | Potency [10] | Potency [11] | Potency [12] | Potency [13] | Potency [14] | Potency [15] | Potency [16] | Potency [17] | Potency [18] | Potency [19] | Potency [20]

CC(O)CN(C)C (configuration not stated)
inactive: activity, negative = inhibition ([1]; parasite line A) 11.7% | activity, negative = inhibition ([1]; parasite line B) -4.96% | Potency [2] | Potency [3] | Potency [4] | Potency [5] | Potency [6] | Potency [7] | Potency [8] | Potency [9] | Potency [10] | Potency [11] | Potency [12] | Potency [13] | Potency [14] | Potency [15] | Potency [16] | Potency [17] | Potency [18] | Potency [19] | Potency [20]

C=C(C)C1CC=C(C)CC1 (configuration not stated)
inactive: activity, negative = inhibition ([1]; parasite line A) 7.1% | activity, negative = inhibition ([1]; parasite line B) 5.88% | Potency [2] | Potency [3] | Potency [4] | Potency [5] | Potency [6] | Potency [7] | Potency [8] | Potency [9] | Potency [10] | Potency [11] | Potency [12] | Potency [13] | Potency [14] | Potency [15] | Potency [16] | Potency [17] | Potency [18] | Potency [19] | Potency [20]

CCC(C(=O)NC(N)=O)c1ccccc1 (configuration not stated)
inactive: activity, negative = inhibition ([1]; parasite line A) -3.47% | activity, negative = inhibition ([1]; parasite line B) 11.3% | Potency [2] | Potency [3] | Potency [4] | Potency [5] | Potency [6] | Potency [7] | Potency [8] | Potency [9] | Potency [10] | Potency [11] | Potency [12] | Potency [13] | Potency [14] | Potency [15] | Potency [16] | Potency [17] | Potency [18] | Potency [19] | Potency [20]
